According to PubChem BioAssay (EPA / NIEHS):
Activity calls are given as the source filed them. How the source made its calls: active means hit-call score of the fitted dose curve at least 0.9, where 1 is the maximum; inactive means score below 0.9.

Columns and labels:
[1] = BSK_hDFCGF_SRB: Viability Assessment in the BioMAP Diversity Plus: hDFCGF Assay (AID 2283061); settings: primary human foreskin fibroblasts;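 further: cells exposed to compound for 24 h before the read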
Outline: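 Cells were dosed with test chemical, cultured 24 h, fixed with 10% TCA, then stained with 0.1% SRB and read at 560 nm. The fibroblasts were human foreskin primary cells, and DMSO served as baseline.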

[2] = read-out: TIMP metallopeptidase inhibitor 1 (TIMP1), TIMP1 (gene 7076); experiment: BSK_hDFCGF_TIMP1: BioMAP Diversity Plus: hDFCGF Assay for TIMP metallopeptidase inhibitor 1 (TIMP1) Biomarker Activity (AID 2283062); settings: primary human foreskin fibroblasts; actives raise or lower the signal
Outline: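 Fibroblasts from human foreskin are treated with test chemical and harvested at 24 h. TIMP-1 is quantified by ELISA, and gain or loss of signal is scored against DMSO.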

[3] = read-out: Matrix Metallopeptidase 1 (MMP1), MMP1 (gene 4312); experiment: BSK_hDFCGF_MMP1: BioMAP Diversity Plus: hDFCGF Assay for Matrix Metallopeptidase 1 (MMP1) Biomarker Activity (AID 2283064); settings: primary human foreskin fibroblasts; actives raise or lower the signal
Outline: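 Primary human foreskin fibroblasts in the hDFCGF system were dosed with test chemical, and MMP1 was measured by ELISA 24 h later. Values come from bidirectional curve fitting against the DMSO baseline.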

[4] = read-out: Vascular cell adhesion molecule 1 (VCAM1), VCAM1 (gene 7412); experiment: BSK_hDFCGF_VCAM1: BioMAP Diversity Plus: hDFCGF Assay for Vascular cell adhesion molecule 1 (VCAM1) Biomarker Activity (AID 2283065); settings: primary human foreskin fibroblasts; actives raise or lower the signal;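 on AC50: VCAM-1 protein level quantified by ELISA after 24 h chemical exposure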
Outline: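 Cells are dosed, cultured for 24 h, then VCAM-1 is quantified by ELISA; signal increases and decreases are both fitted relative to DMSO.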

[5] = read-out: Plasminogen activator inhibitor-1 (PAI1), SERPINE1 (gene 5054); experiment: BSK_hDFCGF_PAI1: BioMAP Diversity Plus: hDFCGF Assay for Plasminogen activator inhibitor-1 (PAI1) Biomarker Activity (AID 2283066); settings: primary human foreskin fibroblasts; actives raise or lower the signal
Outline: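 Human foreskin fibroblasts in the hDFCGF system were dosed with compound for 24 h; PAI-1 was quantified by ELISA. Bidirectional curve fitting used DMSO as negative control and baseline.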

[6] = read-out: Intercellular Adhesion Molecule 1 (ICAM1), ICAM1 (gene 3383); experiment: BSK_KF3CT_ICAM1: BioMAP Diversity Plus: KF3CT Assay for Intercellular Adhesion Molecule 1 (ICAM1) Biomarker Activity (AID 2283067); settings: primary human keratinocytes with fibroblasts; actives raise or lower the signal
Outline: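 Dose the keratinocyte/fibroblast co-culture, wait 24 h, measure ICAM-1 by ELISA, then fit increases or decreases against DMSO. Cytotoxicity is checked in parallel cultures by SRB total-protein staining.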

[7] = read-out: Interleukin-1 alpha (IL1a), IL1A (gene 3552); experiment: BSK_KF3CT_IL1a: BioMAP Diversity Plus: KF3CT Assay for Interleukin-1 alpha (IL1a) Biomarker Activity (AID 2283070); settings: primary human keratinocytes with fibroblasts; actives raise or lower the signal
Outline: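 Human keratinocyte plus foreskin fibroblast primary co-culture, sampled 24 h after chemical dosing. IL-1a measured by ELISA; responses fitted bidirectionally against DMSO baseline (negative control), so gain or loss of signal both count.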

[8] = read-out: C-C motif chemokine 2 (Homo sapiens) (UniProt P13500); experiment: BSK_KF3CT_MCP1: BioMAP Diversity Plus: KF3CT Assay for Monocyte Chemoattractant Protein 1 (MCP1/CCL2) Biomarker Activity (AID 2283073); settings: primary human keratinocytes with fibroblasts; actives raise or lower the signal
Outline: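 Keratinocytes and foreskin fibroblasts were co-cultured, dosed with chemical, and sampled 24 h later. MCP-1 was quantified by ELISA, and the endpoint was analyzed with bidirectional fitting using DMSO as negative control.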

[9] = read-out: Matrix Metallopeptidase 9 (MMP9), MMP9 (gene 4318); experiment: BSK_KF3CT_MMP9: BioMAP Diversity Plus: KF3CT Assay for Matrix Metallopeptidase 9 (MMP9) Biomarker Activity (AID 2283074); settings: primary human keratinocytes with fibroblasts; actives raise or lower the signal;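 on AC50: MMP9 protein level quantified by ELISA in the co-culture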
Outline: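 Keratinocyte plus foreskin fibroblast human primary skin co-culture was dosed with chemical and MMP-9 was quantified by ELISA 24 h later. Bidirectional curve fitting used DMSO as negative control and activity baseline.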

[10] = read-out: urokinase plasminogen activator (uPA), PLAU (gene 5328); experiment: BSK_KF3CT_uPA: BioMAP Diversity Plus: KF3CT Assay for urokinase plasminogen activator (uPA) Biomarker Activity (AID 2283075); settings: primary human keratinocytes with fibroblasts; actives raise or lower the signal
Outline: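 Human keratinocyte plus foreskin fibroblast primary co-culture exposed to chemical for 24 h. uPA levels were quantified by ELISA, and activity was fitted bidirectionally against a DMSO negative-control baseline.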

CD40, CD40 (gene 958) = experiment: BSK_LPS_CD40: BioMAP Diversity Plus: LPS Assay for CD40 Biomarker Activity (AID 2283076); settings: primary human HUVEC with PBMC; actives raise or lower the signal
Outline: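 CD40 signal, measured by ELISA, is fitted in both directions relative to DMSO vehicle. The system is an LPS-driven human vascular primary co-culture of endothelial cells and PBMC, sampled 24 h after compound addition.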

[11] = read-out: E-selectin (Homo sapiens) (UniProt P16581); experiment: BSK_LPS_Eselectin: BioMAP Diversity Plus: LPS Assay for Eselectin Biomarker Activity (AID 2283077); settings: primary human HUVEC with PBMC; actives raise or lower the signal
Outline: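 Signal of E-selectin, detected by ELISA, served as the endpoint; cells were umbilical vein endothelium with PBMC, read 24 h after treatment. DMSO defined baseline, and both increases and decreases were fitted.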

[12] = read-out: Interleukin-8 (IL8), CXCL8 (gene 3576); experiment: BSK_LPS_IL8: BioMAP Diversity Plus: LPS Assay for Interleukin-8 (IL8) Biomarker Activity (AID 2283078); settings: primary human HUVEC with PBMC; actives raise or lower the signal
Outline: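 Endothelial cells and PBMC from human donors are co-cultured, treated with chemicals and LPS, then assayed for IL-8 by ELISA after 24 h. Parallel SRB staining (0.1% SRB after 10% TCA fixation, 560 nm) flags cytotoxicity.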

[13] = BSK_LPS_SRB: Viability Assessment in the BioMAP Diversity Plus: LPS Assay (AID 2283079); settings: primary human HUVEC with PBMC;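 further: total protein by sulforhodamine B absorbance as a cytotoxicity measure; measured one day after compound addition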
Outline: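 Overt cytotoxicity was gauged by sulforhodamine B total-protein staining in a primary human vascular endothelial and mononuclear cell co-culture 24 h post-dosing. Activity was fitted in both directions relative to DMSO.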

[14] = BSK_KF3CT_SRB: Viability Assessment in the BioMAP Diversity Plus: KF3CT Assay (AID 2283069); settings: primary human keratinocytes with fibroblasts
Outline: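 Human primary keratinocyte plus foreskin fibroblast co-culture exposed to chemicals for 24 h. Total protein measured by 0.1% sulforhodamine B staining after 10% TCA fixation, read at 560 nm; bidirectional fitting versus DMSO baseline.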

[15] = read-out: Interleukin-1 alpha (IL1a), IL1A (gene 3552); experiment: BSK_LPS_IL1a: BioMAP Diversity Plus: LPS Assay for Interleukin-1 alpha (IL1a) Biomarker Activity (AID 2283080); settings: primary human HUVEC with PBMC; actives raise or lower the signal
Outline: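 Measured: IL-1 alpha via ELISA at 24 h in LPS-activated human umbilical vein endothelium–PBMC co-culture. Baseline: DMSO, bidirectional fitting.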

[16] = read-out: TIMP metallopeptidase inhibitor 2 (TIMP2), TIMP2 (gene 7077); experiment: BSK_KF3CT_TIMP2: BioMAP Diversity Plus: KF3CT Assay for TIMP metallopeptidase inhibitor 2 (TIMP2) Biomarker Activity (AID 2283071); settings: primary human keratinocytes with fibroblasts; actives raise or lower the signal
Outline: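 Human primary keratinocyte/foreskin fibroblast co-culture dosed with chemical and sampled at 24 h. TIMP-2 levels quantified by ELISA; bidirectional fitting against DMSO negative control as baseline.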

[17] = read-out: Interferon-gamma inducible Protein 10 (IP10), CXCL10 (gene 3627); experiment: BSK_KF3CT_IP10: BioMAP Diversity Plus: KF3CT Assay for Interferon-gamma inducible Protein 10 (IP10) Biomarker Activity (AID 2283068); settings: primary human keratinocytes with fibroblasts; actives raise or lower the signal
Outline: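 ELISA read-out of IP-10 after 24 h chemical dosing of human skin primary co-culture (keratinocytes, foreskin fibroblasts). Gain or loss of signal relative to DMSO, bidirectional curve fit.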

E-selectin (Homo sapiens), sequence (P16581 whole entry, looked up): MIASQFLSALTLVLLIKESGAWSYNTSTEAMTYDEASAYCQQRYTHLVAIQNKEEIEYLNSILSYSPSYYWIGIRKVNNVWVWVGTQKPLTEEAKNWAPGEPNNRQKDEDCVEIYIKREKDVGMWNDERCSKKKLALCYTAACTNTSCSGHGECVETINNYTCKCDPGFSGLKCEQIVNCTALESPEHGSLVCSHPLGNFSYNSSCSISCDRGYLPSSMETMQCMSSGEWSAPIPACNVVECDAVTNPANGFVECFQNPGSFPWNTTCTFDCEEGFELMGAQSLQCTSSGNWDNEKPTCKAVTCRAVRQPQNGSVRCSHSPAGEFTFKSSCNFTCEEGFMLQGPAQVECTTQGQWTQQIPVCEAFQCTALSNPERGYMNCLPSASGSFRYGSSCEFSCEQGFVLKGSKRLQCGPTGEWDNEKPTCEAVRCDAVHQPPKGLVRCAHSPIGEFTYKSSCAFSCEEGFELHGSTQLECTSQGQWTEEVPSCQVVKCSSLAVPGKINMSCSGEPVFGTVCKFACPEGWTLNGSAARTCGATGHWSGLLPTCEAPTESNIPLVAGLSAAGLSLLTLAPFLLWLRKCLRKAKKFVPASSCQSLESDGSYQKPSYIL

For O=C(CCCN1CCC(O)(c2ccc(Cl)cc2)CC1)c1ccc(F)cc1, the outcome [1] was “inactive”, the outcome [2] was “inactive” and the outcome [3] was “inactive”. For the same compound, the outcome [4] was “inactive”, the outcome [5] was “inactive” and the outcome [6] was “inactive”. The outcome [7] was “inactive”, the outcome [8] was “inactive” and the outcome [9] was “inactive”. For the same compound, the outcome [10] was “inactive”, the outcome (CD40, CD40 (gene 958)) was “inactive” and the AC50 [11] was 1.67 µM (active). For the same compound, the outcome [12] was “inactive” and the outcome [13] was “inactive”.

In the case of CC1=NN(c2ccccc2)C(=O)C1, the outcome [1] is reported as “inactive”, the outcome [2] is reported as “inactive” and the outcome [3] is reported as “inactive”. For the same compound, the outcome [4] was “inactive”, the outcome [5] was “inactive” and the outcome [6] was “inactive”. The outcome [14] was “inactive”, the outcome [7] was “inactive” and the outcome [8] was “inactive”. For the same compound, the outcome [9] was “inactive”, the outcome [10] was “inactive” and the outcome (CD40, CD40 (gene 958)) was “inactive”. The outcome [11] was “inactive”, the outcome [12] was “inactive” and the outcome [13] was “inactive”. The outcome [15] was “inactive”.

With CN(C)c1ccc(C(=C2C=CC(=[N+](C)C)C=C2)c2ccccc2)cc1 the AC50 [1] was 0.0082 µM (active), the AC50 [2] was 0.0082 µM (active) and the AC50 [3] was 0.765 µM (active). For the same compound, the AC50 [4] was 0.0134 µM (active), the AC50 [5] was 0.0185 µM (active) and the AC50 [6] was 0.516 µM (active). For the same compound, the AC50 [7] was 0.359 µM (active), the AC50 [16] was 0.795 µM (active) and the AC50 [8] was 0.699 µM (active). The AC50 [9] was 0.0207 µM (active), the AC50 [10] was 0.465 µM (active) and the AC50 (CD40, CD40 (gene 958)) was 0.0133 µM (active). For the same compound, the AC50 [11] was 0.0082 µM (active), the outcome [12] was “inactive” and the AC50 [13] was 0.149 µM (active).

With Clc1ccc(Nc2nnc(Cc3ccncc3)c3ccccc23)cc1 the outcome [1] was “inactive”, the outcome [2] was “inactive” and the outcome [3] was “inactive”. The outcome [4] was “inactive”, the outcome [5] was “inactive” and the outcome [6] was “inactive”. For the same compound, the outcome [17] was “inactive”, the outcome [7] was “inactive” and the outcome [8] was “inactive”. For the same compound, the AC50 [9] was 7.58 µM (active), the outcome [10] was “inactive” and the outcome (CD40, CD40 (gene 958)) was “inactive”. The outcome [11] was “inactive”, the outcome [12] was “inactive” and the outcome [13] was “inactive”. For the same compound, the outcome [15] was “inactive”.

For O=C1OC2(c3ccccc31)c1cc(I)c(O)c(I)c1Oc1c2cc(I)c(O)c1I, the outcome [1] was “inactive”, the AC50 [2] was 6.04 µM (active) and the AC50 [3] was 7.71 µM (active). For the same compound, the AC50 [4] was 12 µM (active), the AC50 [5] was 5.52 µM (active) and the AC50 [6] was 17.4 µM (active). The outcome [14] was “inactive”, the AC50 [7] was 4.82 µM (active) and the AC50 [8] was 3.51 µM (active). For the same compound, the AC50 [9] was 14.9 µM (active), the AC50 [10] was 9.05 µM (active) and the AC50 (CD40, CD40 (gene 958)) was 8.71 µM (active). For the same compound, the AC50 [11] was 8.58 µM (active), the outcome [12] was “inactive” and the outcome [13] was “inactive”.
